# Sampled rows, rich in hits. Any-hit rate of the full collection: about 6.3%.
# ATXN viability = viability counter-screen for ATXN expression inhibitors; S2 cells (HEK-293 line with an ATXN2-luciferase reporter) viability, CellTiter-Fluor protease fluorescence, 24 h; Potency, µM (series often up to 56.7 µM), usual class: cytotoxic; hit rate 0.49% among 400,000; AID 651635; also: nearly all actives have a fitted effect of over 40% in size
# VP16 counter = counter-screen for ROR gamma inhibitors: Gal4-VP16 reporter. Drosophila S2 Gal4-VP16 UAS-luciferase, luminescence, 20 h. Potency, µM (titrated, usually from 53.6 µM), for inactives: at the top dose activity, negative = inhibition, most hits filed as inhibitors. hit rate 3.5% among 310,000. AID 2546;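 also: Gal4-VP16 expression switched on by copper sulfate through the metallothionein promoter; % is scaled to controls: 0 for no effect and ±100 for the full control effect; nearly all actives have a fitted effect of over 50% in size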
# ATXN2 expr inh = inhibitors of ATXN2 expression. HEK-293 ATXN2-luciferase reporter, luminescence, 24 h. Potency, µM (doses to about 57 µM), without a hit: at the highest dose activity change, negative = inhibition, actives largely listed as inhibitors. hit rate 0.72% among 360,000. AID 1745845; also: % is scaled to controls: 0 for no effect and ±100 for the full control effect; nearly all actives have a fitted effect of over 55% in size
#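 ATXN2-luciferase reporter cells (luciferase flanked by upstream and downstream ATXN2 gene portions) were treated 24 h at 37 °C with compounds at up to 57 uM. SteadyGlo luminescence gave expression; GF-AFC fluorescence gave viability.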
# TGFb SMAD3 inh = TGF-b pathway inhibition; Potency, µM (titrated, usually from 46.1 µM), for inactives: at the top dose activity, negative = inhibition, actives largely listed as inhibitors; HepG2 CAGA-GFP TGF-b/SMAD3 reporter, GFP fluorescence, 18 h; TGF-beta stimulated, 500 pg/mL final; hit rate 1.2% among 410,000; also: % is scaled to controls: 0 for no effect and ±100 for the full control effect; nearly all actives have a fitted effect of over 65% in size
#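 HEPG2 CAGA-GFP, 1000 cells/well; 2 h settle, 37 C; cpd via pin tool; TGF-b 500 pg/mL final; 18 h, 37 C; GFP imaging ex488/em500-530; %Activity normalised to -TGF-b and +DMSO controls; CRC fit, curve class.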
# RORgamma inh = blocks mouse ROR gamma transcriptional activity; P51450; Drosophila S2 Gal4-RORgamma UAS-luciferase reporter, 20 h; Potency, µM (highest dose often 53.6 µM), for the others: at the highest dose activity change, negative = inhibition, actives largely listed as inhibitors; hit rate 5.4% among 310,000; AID 2551; also: % is scaled to controls: 0 for no effect and ±100 for the full control effect; nearly all actives have a fitted effect of over 60% in size
# Target sequence (P51450 whole entry, looked up, the tested form may be a part): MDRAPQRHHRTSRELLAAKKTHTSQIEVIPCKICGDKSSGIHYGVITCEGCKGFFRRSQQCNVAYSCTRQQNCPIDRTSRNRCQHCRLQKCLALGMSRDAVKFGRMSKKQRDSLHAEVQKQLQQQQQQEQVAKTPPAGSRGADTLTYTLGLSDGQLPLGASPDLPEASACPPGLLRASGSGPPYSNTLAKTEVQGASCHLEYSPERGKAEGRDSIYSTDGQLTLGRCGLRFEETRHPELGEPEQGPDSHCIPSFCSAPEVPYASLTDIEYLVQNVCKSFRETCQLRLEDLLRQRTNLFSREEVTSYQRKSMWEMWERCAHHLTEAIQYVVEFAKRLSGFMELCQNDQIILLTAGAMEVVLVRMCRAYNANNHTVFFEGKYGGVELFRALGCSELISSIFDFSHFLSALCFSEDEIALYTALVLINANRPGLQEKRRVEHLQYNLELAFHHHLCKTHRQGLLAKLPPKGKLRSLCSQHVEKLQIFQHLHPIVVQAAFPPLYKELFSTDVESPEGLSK
#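 Luminescence from a UAS-regulated Photinus luciferase reporter in stably transfected Drosophila Schneider cells is measured; decreased signal marks ROR gamma inhibition. Fusion expression is induced by 700 uM copper sulfate for 20 hr.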
# HepG2 tox = kills HepG2 cells in TGF-b inhibitor counter-screen; AID 588856; HepG2 CAGA-GFP viability, ATP luminescence, 18 h; Potency, µM (highest dose often 46.1 µM), for inactives: top-dose activity change, negative = cytotoxicity, actives largely listed as cytotoxic; hit rate 0.76% among 410,000
#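 HepG2 CAGA-GFP cells (1000/well, DMEM with 1% FBS) received compound, then TGF-beta at 500 pg/mL final, and were incubated 18 hours at 37 degrees C. Viability was read by CellTiter-Glo luminescence. Media-only wells were set as complete cell-killing and DMSO as no toxicity.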
# Starred values were filed as active, the others as inactive; i = inactive; ? = inconclusive; / = no result shown; ! = not active in a repeat; [ ] = dose if it differs, or a comment. Calls follow the shape of the dose curve; as a rule, active = well fitted curve in the direction sought with a large enough effect; inconclusive = small, poorly fitted or top-dose-only effect, or another doubt; inactive = no such curve, though single readings can be large; an effect the other way counts as inactive or inconclusive. Potency is read from the fitted curve at half-maximal effect.
SMILES,ATXN viability,VP16 counter,ATXN2 expr inh,TGFb SMAD3 inh,RORgamma inh,HepG2 tox
CCN(C(=O)C1CCC(CNS(=O)(=O)c2cccc3nsnc23)CC1)c1cccc(C)c1 (stereo not drawn),?,/,-22%,?,/,-10%
CCCSc1nnc2n(C)c(=O)c3c4c(sc3n12)CCC4,i,4%,2%,-2%,?,-28%
Cc1cccc2sc(NC(=O)c3cccc(S(=O)(=O)N4CCc5ccccc54)c3)nc12,i,0%,4%,5%,-5%,5%
CCCCN(CC(O)COc1cccc(C)c1)CC(O)COc1cccc(C)c1 (stereo not drawn),?,?,-33%,16µM*,?,-100%
COc1ccc(NC(=O)c2cc(C3CCCCN3C(=O)OCc3ccccc3)on2)c(C)c1 (stereo not drawn),i,/,3%,-7%,/,-22%
O=C(NCCCc1nc2ccccc2n1Cc1ccc(Cl)cc1)C1CCCCC1,?,/,?,10µM*,/,-30%
CC(C)(C)c1ccc(-c2nnc(-c3ccccc3NC(=O)c3cccc(C(F)(F)F)c3)o2)cc1,i,/,8%,12%,/,12%
COc1ccc2c(c1)CCc1c(C(=O)Nc3ccn(Cc4ccc(C)cc4)n3)noc1-2,18µM*,-19%,10µM*,-17%,-18%,-39%
CS(=O)(=O)c1ccc(C(=O)OCC(=O)N2CCOCC2)cc1[N+](=O)[O-],?,/,?,7.1µM*,/,8.9µM*
CCc1ccc2c(c1)C1(C(=O)N2)N2CCCC2C(C(=O)c2ccc3ccccc3c2)C12C(=O)Nc1ccccc12 (stereo not drawn),?,?,?,16µM*,?,10µM*
CCOC(=O)C1(CCc2ccccc2)CCN(C(=O)C2CCCO2)CC1 (stereo not drawn),i,?,30%,6%,0%,11%
Cc1csc(SCC(=O)c2cc(C)n(Cc3cccs3)c2C)n1,i,8.9µM*,?,-27%,6.3µM*,-18%
OC(CBr)C[n+]1cc(Br)cc2ccccc21 (stereo not drawn),/,/,/,-2%,/,-12%
COc1ccc(OCc2cccc(C(=O)NN)c2)cc1,i,?,2.2µM*,-3%,14µM*,4%
CCOC(=O)c1c(NC(C)=O)sc2c1CCC(C=O)=C2Sc1ccccc1,/,?,28µM*,?,?,-46%
CN(C)c1nc(C=C(C#N)C#N)c(Cl)n1-c1ccc(F)cc1,22µM*,-3%,?,5µM*,14µM*,8.9µM*
Cc1nc([N+](=O)[O-])cn1CC(=O)c1ccc2c(c1)OCCCO2,/,/,/,19%,/,11%
Cc1nc(-c2ccccc2)sc1CCNC(=O)C(=O)Nc1ccc(F)c(Cl)c1,i,/,6%,11%,/,6%
CCN(CC)c1c([N+](=O)[O-])ncn1C,?,1%,-2%,?,16%,10%
COCCN1C(=O)CCC1(C)c1nnnn1-c1ccc2c(c1)OCCO2 (stereo not drawn),i,/,19%,/,/,/
Cc1cccc(C2CC(c3ccccc3)=NN2c2ccc(S(N)(=O)=O)cc2)c1 (stereo not drawn),i,/,?,?,/,11µM*
CCN1CCCC1CN (stereo not drawn),i,/,2%,/,/,/
CC(=O)NC(c1cccs1)c1cc(Cl)c2ccccc2c1O (stereo not drawn),i,/,-17%,?,/,-11%
S=C(NCc1cccnc1)Nc1ccc2c(c1)OCO2,i,1%,8%,0%,-12%,1%
C=C1C(=O)[C@@]23[C@H](O)C[C@@H]4C(C)(C)CC[C@H](O)[C@@]4(C)[C@@H]2CC[C@@H]1[C@H]3O,7.9µM*,5.6µM*,?,0.89µM*,2.8µM*,8.9µM*
SMILES,ATXN viability,VP16 counter,ATXN2 expr inh,TGFb SMAD3 inh,RORgamma inh,HepG2 tox
COc1ccc(Cc2c(-c3ccco3)nc3ccc(Cl)cn23)c(C)c1,i,/,-8%,22µM*,/,-47%
O=C(N/N=C/c1ccccc1OC(=O)c1ccc2c(c1)OCO2)c1cccc(F)c1,?,?,0%,0%,13µM*,-29%
NC(N)=NCCC[C@H](NC(=O)[C@H](Cc1ccccc1)NC(=O)[C@@H]1CCCN1C(=O)[C@H](CO)NC(=O)[C@H](Cc1ccccc1)NC(=O)CNC(=O)[C@@H]1CCCN1C(=O)[C@@H]1CCCN1C(=O)[C@@H](N)CCCN=C(N)N)C(=O)O,/,-4%,/,/,-1%,/
CC(=O)n1cc(C(C[N+](=O)[O-])SCCN)c2ccccc21 (stereo not drawn),/,?,?,?,13µM*,-95%
Cc1ccccc1CNC(=O)C1CCCN(c2nnc(C)c3c(C)n(-c4ccccc4)nc23)C1 (stereo not drawn),32µM*,?,20µM*,-6%,-17%,-16%
COc1nc(=O)n(C2CCCO2)cc1C (stereo not drawn),i,/,1%,-15%,/,-14%
COc1ccc(NC(=O)C(Cl)=C(Cl)Cl)cn1,i,0%,-17%,0%,2%,4%
N#Cc1c(N)[nH]c2ccc(Sc3ccccc3)cc12,?,/,2%,16µM*,/,1%
Cn1cc(C(=O)CCl)c2ccccc21,/,7.9µM*,/,13µM*,11µM*,16µM*
CCCOc1ccc(CNC(=S)NCc2ccc(OC(C)C)cc2)cc1,i,7.1µM*,?,?,7.1µM*,-41%
O=C(N/N=C/c1cc(Br)cc(Cl)c1O)c1ccc2c(c1)OCO2,i,/,13µM*,?,/,-64%
CC(C)(C)CC(C)(C)N=C1Nc2ccc(Cl)cc2NC12C[C@H]1CCC(=O)N3CC[C@@H](C2)[C@@H]13 (stereo partly drawn),/,/,/,?,/,10µM*
Cc1cc(C)cc(NC(=O)CSc2nc(=O)n3cc(C)ccc3n2)c1,i,/,-5%,16%,/,0%
CNc1ccc(N=Nc2cccc3ncccc23)cc1,?,/,2%,?,/,-59%
CC1CCN2c3cc(Cl)ccc3CC3(C(=O)OC(C)(C)OC3=O)C2C1 (stereo not drawn),/,/,/,-2%,/,-14%
CC1=C(C(=O)Nc2cccnc2)C(c2ccccc2Cl)n2nc(-c3ccccc3)nc2N1 (stereo not drawn),i,/,11%,-22%,/,1%
CCC1=C(Nc2ccccc2)COC1=O,i,/,/,-5%,/,-13%
CN1C(=O)[C@H]2[C@@H](c3ccc(C(F)(F)F)cc3)N[C@]3(CCCN(Cc4ccc(Cl)cc4)C3=O)[C@H]2C1=O,i,/,6%,-2%,/,-1%
COc1ccc(-c2csc(NC(=O)C3CCN(C(=O)c4ccc(F)cc4)CC3)n2)cc1OC,i,/,-26%,-18%,/,2%
NC(=S)N/N=C1\CCOc2ccc(F)cc21,i,22µM*,-33%,-18%,5µM*,-3%
Cc1sc(-n2cccc2)c(C(C)NC(=O)Nc2ccccc2Cl)c1C (stereo not drawn),/,/,/,/,/,-6%

# Source: PubChem (National Center for Advancing Translational Sciences (NCATS))
